High-throughput results: PubChem BioAssay, National Center for Advancing Translational Sciences (NCATS)
Most compounds without a hit are left out; they make up all but 0.74% or so of the library.
CCT chaperon mod – modulators of cytosolic chaperonin (CCT/TRiC) activity. activity change, % (test concentration not listed), hits read low. AID 651819. purified chaperonin ATPase assay, HTRF ADP detection, 30 min. 360,000 tested, 0.3% active; in the data active = activity change below about -30%; note: % is set by controls: 0 for no effect and ±100 for the full control effect
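Nucleotide hydrolysis assay: TRiC at 20–40 nM final (set by batch activity) with 10 uM ATP, 30 min at 37 °C, in presence of 76 uM compound. Detection by competitive ADP HTRF, 30 min ambient.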
TCR activator – T cell receptor activation. primary human leukocytes, anti-CD3, IL-2 HTRF, 48 h. Potency, µM (doses to about 9.22 µM), for inactives: top-dose activation of IL-2 secretion, most hits filed as activators. 330,000 tested, under 10 active. AID 504894; active = well fitted activation curve with a large enough effect; inconclusive = small, poorly fitted or top-dose-only effect, or another doubt; inactive = no such curve, though single readings can be large or run the other way; note: % of control where 0% means no effect
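Activity was scored as IL-2 release from primary human leukocytes given only a TCR signal (a-CD3 beads) plus compound for 48 hr. Detection used a two-antibody HTRF format read at 665nm.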
TSHR antagonist – antagonists of human thyroid stimulating hormone receptor; activity change, negative = inhibition, % at 11.5 µM; 330,000 tested, 0.2% active; TSHR-expressing cells, TSH-stimulated cAMP HTRF, 2 h; active compounds read low; AID 504810;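 active = activity change below a set negative limit, meaning inhibition stronger than a set level, cut at about -70% in these data; inconclusive = activity change between two set negative limits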; note: % is set by controls: 0 for no effect and ±100 for the full control effect
Target sequence (P16473 whole entry, looked up): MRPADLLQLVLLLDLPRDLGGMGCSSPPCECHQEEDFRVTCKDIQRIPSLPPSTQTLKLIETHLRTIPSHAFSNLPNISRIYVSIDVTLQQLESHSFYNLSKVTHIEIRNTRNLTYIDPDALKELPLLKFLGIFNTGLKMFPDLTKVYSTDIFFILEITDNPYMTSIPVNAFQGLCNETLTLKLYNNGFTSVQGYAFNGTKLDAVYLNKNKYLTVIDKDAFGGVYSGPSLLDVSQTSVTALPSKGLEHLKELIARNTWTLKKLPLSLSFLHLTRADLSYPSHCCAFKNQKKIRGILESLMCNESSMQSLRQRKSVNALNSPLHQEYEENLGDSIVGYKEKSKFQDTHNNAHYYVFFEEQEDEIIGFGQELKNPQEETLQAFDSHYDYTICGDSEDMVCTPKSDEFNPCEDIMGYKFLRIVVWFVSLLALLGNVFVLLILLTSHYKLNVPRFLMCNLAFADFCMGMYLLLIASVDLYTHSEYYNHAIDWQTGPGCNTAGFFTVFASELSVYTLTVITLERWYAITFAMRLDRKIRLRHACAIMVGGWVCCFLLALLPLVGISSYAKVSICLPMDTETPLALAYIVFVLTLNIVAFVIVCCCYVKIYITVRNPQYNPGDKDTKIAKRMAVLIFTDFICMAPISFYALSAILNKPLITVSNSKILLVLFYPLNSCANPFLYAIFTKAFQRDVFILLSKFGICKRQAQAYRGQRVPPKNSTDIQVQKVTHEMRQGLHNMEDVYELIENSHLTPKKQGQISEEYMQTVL
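TSHR-expressing cells, 200/well, pre-treated with compound, then stimulated with EC80 TSH (4nM final) for 2 hours at 37 deg C. cAMP measured by competitive HTRF: anti-cAMP cryptate antibody in lysis buffer plus cAMP-d2, read after 30 minutes at room temperature.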
pAkt inh – inhibitors of Akt phosphorylation | Neuro2A IGF-stimulated pAkt S473 HTRF, 20 min; active compounds read low | 360,000 tested, 0.32% active | activity change, % for hits at 50 µM | AID 651550; in the data active = activity change below about -80%; inconclusive = mostly about -51% to -80%; note: % is set by controls: 0 for no effect and ±100 for the full control effect
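Single-point screen (50 µM final compound) in Neuro2A cells stimulated 20 min with 6 nM IGF at 37 deg C. After lysis, Ser473-phosphorylated Akt read by HTRF (ex 330 nm, em 615/665 nm) as the 665/615 ratio.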
An asterisk follows results filed as active; i = inactive; u = inconclusive; x = no result given; ! = not confirmed by another sample; [ ] = remark or other dose.

SMILES	CCT chaperon mod	TCR activator	TSHR antagonist	pAkt inh
COc1ccc(NC(=O)CN(C)S(=O)(=O)c2cnc[nH]2)cc1OC	-0.4	2.9%	-9.1	i
COc1cccc(NC(=O)c2ccc3snnc3c2)c1	-0.7	1.6%[46.1 µM]	-10.1	-112.6%*
OCCNCCOc1ccccc1F	-0.6	-3.1%	-2.8	-107.3%*
COc1ccc(CCNC(=O)c2[nH]c(C)c(C(C)=O)c2C)cc1OC	-12.1	3.2%	-4.2	i
CCCCn1nnnc1SCC(=O)NCc1ccccc1	-2.4	3.9%	8.4	-114.7%*
OC(COc1ccc2c(c1)CCC2)Cn1cnc2ccccc21 (stereo not given)	1.7	-0.5%	-8.9	-123.2%*
COc1ccc(-c2nsc(SCC(=O)Nc3cc(C)on3)n2)cc1	-1.8	1.1%	-4.3	-81.2%*
COC(=O)c1sccc1-c1ccc(C(=O)Nc2ccccc2)o1	-1.1	-1.7%	-16.1	-128.2%*
Cc1nc(SCC(=O)NC(C)c2ccccc2)c2oc3ccccc3c2n1 (stereo not given)	0.3	2.0%	-1.3	i
Cc1ccccc1CN(C)CC(=O)NC(C)CCc1ccccc1 (stereo not given)	-93.9*	-3.4%	-2.6	i
Cc1ccc(C)c(NC(=S)c2ccc3ccccc3n2)c1	-1.5	7.4%[46.1 µM]	-13.4	i
COc1cc(NC(=O)COc2cc3oc(=O)cc(C)c3cc2Cl)cc(OC)c1OC	-59.3*	-3.0%	-4.7	x
CC1(C(=O)OCC(=O)Nc2nc(-c3ccc(F)c(F)c3)cs2)CC1(Cl)Cl (stereo not given)	-7.3	4.7%	-34.6	i
CC(=O)NC1C(=O)N=C(SCC(=O)Nc2ccc(C(F)(F)F)cc2Cl)NC1=O (stereo not given)	-53.3*	3.5%	-6.5	i
CCc1nc2c(OCc3ccccc3C)cccn2c1N(C)C(=O)C1CC1	0.1	x	x	i
Cc1nc(SCC(=O)NCCc2ccccc2)c2oc3ccccc3c2n1	-1.0	-2.5%	4.0	i
Cc1c(C(=O)N2CCN(Cc3ccc4c(c3)OCO4)CC2)sc2ncnc(N3CCN(c4ccccc4F)CC3)c12	-73.5*	-2.5%	u	x
O=C(O)CCSc1nc2ccccc2n1Cc1ccccc1	-1.9	-11.8%	-116.6*	i
Cc1cccc(-n2c(SCCC(=O)O)nnc2-c2cccs2)c1C	-2.1	-1.4%	-0.4	-115.5%*
O=C(N/N=C/c1ccncc1)c1cccc(NC(=O)c2ccc(Cl)cc2)c1	-35.9*	-1.5%[46.1 µM]	2.9	i
CC(=O)c1c(C)[nH]c(C(=O)NCCc2ccccc2)c1C	-4.8	-1.1%	-5.1	-117.4%*
COc1cc(/C=C/C(=O)OCC(=O)Nc2ccc(NC(C)=O)cc2)cc(S(=O)(=O)N2CCc3ccccc32)c1OC	-44.8*	-0.6%	3.3	i
CC(C)(C)OC(=O)NCCc1nnc(S(=O)(=O)Cc2ccc(Cl)cc2Cl)o1	0.9	2.2%	-78.1*	i
O=C(O)Cn1c(O)c(C=Nc2ccccc2)sc1=S	-2.5	0.7%	-2.0	-106.8%*!
CC(=O)Nc1ccc(OCC(O)Cn2cnc3ccccc32)cc1 (stereo not given)	-0.6	-4.6%	2.8	i
SMILES	CCT chaperon mod	TCR activator	TSHR antagonist	pAkt inh
CCN(CC)S(=O)(=O)c1ccc(C)c(NC(=O)COC(=O)C=C(C)C)c1	0.2	-5.0%	-1.3	i
N#Cc1nc(-c2ccc(OCc3ccccc3)cc2)oc1NCc1cccnc1	-35.9*	-7.8%	-22.0	i
CC1(C)CC(=O)C2=C(C1)OC(/N=C/N1CCCC1)=C(C#N)C2c1ccccc1 (stereo not given)	-8.3	-4.6%	1.7	i
CC(=O)Nc1cccc(-c2ccnc3c2CC(C(=O)Nc2ccc(Cl)cc2)O3)c1 (stereo not given)	-0.1	x	x	i
CCOC(=O)c1cc2c(=Cc3ccc(N(C)C)cc3)c3ccccc3n2[n+]1C	-1.9	10.3%	x	i
Cc1cc(C)c(C)c(S(=O)(=O)Nc2cccc(-n3cnnn3)c2)c1C	-0.4	-8.2%	-9.4	i
CCCCCOCC1CC(C/C(C)=N/NC(N)=O)(C(=O)OCC)C(=O)O1 (stereo not given)	-41.2*	-1.1%	1.7	i
COc1ccc(NC(=O)/C(N=Nc2ccc(Cl)c(S(=O)(=O)Nc3ccc(Cl)cc3)c2)=C(\C)O)cc1	-47.9*	0.1%[46.1 µM]	20.9	i
C(=N\Nc1nc2ccccc2[nH]1)/c1ccncc1	0.4	5.2%	-87.8*	i
N#C/C(=C\c1ccc(Oc2ccc(C(F)(F)F)cc2[N+](=O)[O-])cc1)c1nc2ccccc2[nH]1	3.2	0.0%	-70.9*	i
Cc1cc(C)cc(NC(=O)CN(C)S(=O)(=O)c2cnc[nH]2)c1	-5.6	-4.4%[46.1 µM]	-4.2	-116.1%*
Cc1ccc(OCCCC(=O)N2CCN(S(=O)(=O)c3cccc(F)c3)CC2)cc1	-2.8	-2.9%	0.7	i
O=C(N/N=C/c1ccncc1)c1sc2ccccc2c1Cl	-83.6*	-8.9%	12.8	x
CCOc1ccc(CCNC(=O)C2CSC3(C)CCC(=O)N23)cc1OCC (stereo not given)	-0.5	3.7%	4.1	i
CC1CCN(CCCNC(=O)C2CCN(S(=O)(=O)N3CCC4(CC3)OCCO4)CC2)CC1	-1.2	4.2%	0.3	i
N#Cc1nc(-c2ccc(OCc3ccc(Cl)cc3)cc2)oc1NCc1cccnc1	-2.9	-0.7%	3.6	i
COCCn1c(C)cc(C(=O)COC(=O)c2ccc(Br)o2)c1C	-0.5	-1.3%	-2.6	i
Cc1cc(N2CCOCC2)nc2ccc(Cl)cc12	-0.4	3.6%	28.1	i
CC(C)CN(C(=O)COC(=O)c1ccc2c(c1)NC(=O)CS2)C1CCS(=O)(=O)C1 (stereo not given)	-1.8	2.5%	-9.3	i
Cc1nnc(SCC(=O)Nc2ccc(OC(F)F)c(Cl)c2)n(N)c1=O	-40.3*	-5.6%	2.7	i
CC(=O)N1CCOc2ccc(S(=O)(=O)N3CCC(C(=O)NCc4ccc(F)cc4)CC3)cc21	-1.6	-7.5%	-5.6	i
CCCn1c(CN2CCN(C)CC2)nc2ccccc21	0.3	-3.4%	x	i
CC(C)N1CC(COc2ccc(Cl)cc2Cl)OC1=O (stereo not given)	-3.2	4.2%	-3.3	i
O=C(Nc1ncc2c(n1)-c1ccccc1CC2)c1ccc(F)cc1	-1.6	4.3%	5.3	-119.6%*
Cc1ccn2c(Nc3ccccc3C)c(-c3ccccn3)nc2c1	-0.8	-12.6%	-14.7	i
SMILES	CCT chaperon mod	TCR activator	TSHR antagonist	pAkt inh
O=C1c2ccccc2C(=O)N1CCCCSc1nnnn1-c1ccccc1	-11.1	6.2%	-72.3*	i
Oc1ccccc1CN1CCCC(N2CCN(c3cccc(C(F)(F)F)c3)CC2)C1 (stereo not given)	-1.4	28.4%	-7.0	i
CCC(C)n1nnc2c(=O)oc3ccccc3c21 (stereo not given)	-0.9	5.3%	-28.3	-91.7%*
Cc1occc1-c1nnc(SCC(=O)NC2CCCCC2C)o1 (stereo not given)	-1.0	4.9%	4.0	i
COc1ccc(N2C(=O)c3ccccc3NC2c2ccc(OC)c(COc3ccccn3)c2)cc1 (stereo not given)	-2.2	-1.8%[46.1 µM]	6.6	i
O=[N+]([O-])c1c(Nc2cccc(O)c2)cc(Cl)c2nonc12	0.3	-25.9%	-98.1*	i
CCCC1C2C(=O)N(c3ccccc3OC)C(=O)C2ON1c1ccccc1 (stereo not given)	2.9	0.4%	1.1	-109.8%*
COc1ccc(Cc2nc3ccc(C(=O)N(C)Cc4cc(C)[nH]n4)cc3o2)cc1OC	-70.1*	3.7%	-11.9	i
